An excerpt weighted towards active compounds, which were near 1.8% of everything screened.
aDG glyco up: increases alpha dystroglycan glycosylation | Pro5-aDG cells, alpha-DG glycosylation AlphaScreen (IIH6); 0% Pro5, 100% B10-LARGE cell signal | activation, % at 10 µM | actives 0.22% (n = 360,000) | AID 624168;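 active means activation of at least 8% versus controls, or a plate z-score of at least 8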;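 further: Pro5 are CHO cells carrying HIG-tagged alpha-DG that lacks glycosylation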
SUMO Mot1 rescue: SUMOylation pathway inhibition by Mot1-301 growth rescue; AID 2716; growth rescue, % at 18.8 µM; actives 1% (n = 320,000); S. cerevisiae Mot1-301 growth rescue, ATP luminescence, 38.5C; percent above DMSO median, 100 means doubled;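 active means every valid replicate shows activation above 250% relative to neutral control wells; inactive means the rest, any valid replicate at or below 250%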;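 further: OY570 slx delta 5 strain wells were the positive control but not used for scaling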
AI-2 QS mod: Vibrio harveyi AI-2 quorum sensing modulation; Vibrio harveyi JMH597 AI-2 luminescence/OD600 ratio, 9 h; active compounds read low; strain lacks LuxN and CqsS sensors; 0 = neutral-control median; activity change, % at 7.5 µM; actives 0.4% (n = 300,000); in the data active means activity change below about -75%, passing the limit was not always enough; inconclusive means no clear call, values can overlap the other calls;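 further: luminescence divided by OD600 gain over 9 h not by final OD600 alone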
ARNT-TACC3 inh: disrupts binding between human ARNT and TACC3 | inhibition, % at 9.99 µM | actives 0.66% (n = 390,000) | Q9Y6A5 | AlphaScreen His-ARNT PAS-B/GST-TACC3 binding, luminescence; TACC3 fragment carries E629A point mutation;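 active means mean inhibition of replicates at least 50% and at least half of replicates each reaching 50%; inconclusive means half or more replicates reach 50% but mean below 50%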;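 further: 0% = complete ARNT plus TACC3 wells and 100% = ARNT alone without TACC3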
A1 inh: inhibitors of the anti-apoptotic protein A1, read as caspase activation; caspase activation, % (no concentration beside the values); MEF A1-2A-BIM cells, Caspase-Glo 3/7 luminescence, 3 h; percent of clofoctol response, vehicle zero; actives 0.066% (n = 330,000);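 active means over half of replicate activation scores above 10%, or exactly half above 10 with the replicate mean above 10; inconclusive means replicate mean below 10 yet half the replicates above 10; inactive means over half of replicates below 10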
The depositor's hits bear a star; i = inactive; u = inconclusive; x = no result shown; + = active, no number.

SMILES	aDG glyco up	SUMO Mot1 rescue	AI-2 QS mod	ARNT-TACC3 inh	A1 inh
CC(C)c1ccc(/C=C(\NC(=O)c2ccccc2)C(=O)NCCCn2ccnc2)cc1	1.1	2.6	20.0	x	-0.5
COc1cccc(N2CC(O)=C(c3nc4ccccc4s3)C2=N)c1	-0.3	9.5	22.0	x	-0.2
COc1ccccc1NC(=O)NCc1ccccc1F	0.2	-9.2	20.4	x	0.0
CN(c1ccccc1)S(=O)(=O)c1ccc(Cl)c(C(=O)Nc2ccc(N3CCOCC3)cc2)c1	0.2	x	14.8	2.4	-0.1
CC(C)NC(=O)N(C)C[C@H]1Oc2ccc(NC(=O)Nc3ccccc3)cc2CC(=O)N([C@@H](C)CO)C[C@H]1C	x	x	x	-4.6	x
CC1(C)SC2C(C(=O)O)N=C(Cc3ccccc3)N2C1C(=O)O (stereo unspecified)	-0.2	x	x	70.6*	x
COc1ccc(NC(=O)N[C@@H]2C=C[C@@H](CC(=O)NCc3ccccn3)O[C@H]2CO)cc1	x	x	x	-9.3	x
COc1ccccc1-c1nnc(NC(=O)c2ccc(S(=O)(=O)N3CCOCC3)cc2)o1	0.5	-6.0	31.6	46.1*	-0.4
OC(c1ccccc1)(c1nc(/C=C/c2ccccc2)cs1)C(F)(F)F (stereo unspecified)	-0.1	x	x	x	x
CC(C)NC(=S)N1CCn2c(nc3ccccc32)C1	-0.1	74.0	16.9	-1.9	0.4
Cc1cc([N+](=O)[O-])nn1CC(=O)N/N=C/c1ccccc1F	0.2	-1.6	19.6	-7.6	-0.8
CCOC(=O)c1c(C)[nH]c(C(=O)N/N=C/c2cc([N+](=O)[O-])ccc2O)c1C	-0.2	-8.5	35.0	71.8*	0.5
COc1cccc(-c2coc3c(C)c4oc(=O)c(CC(=O)O)c(C)c4cc23)c1	-0.2	-9.1	0.2	13.7	0.4
Cc1cc([N+](=O)[O-])nn1CC(=O)N/N=C/c1ccccc1O	0.2	0.9	52.3	67.6*	0.0
CCc1nc(NCCCn2ccnc2)c2oc3ccccc3c2n1	0.4	-5.8	3.1	-2.0	-1.3
Cc1[nH]n(-c2ccccc2)c(=O)c1/C=N/Nc1nncc(-c2ccccc2)n1	0.3	8.0	-64.2	66.3*	0.6
COC(=O)c1ccc(NC(=O)CSc2nn3c(=O)c(C)nnc3s2)cc1	0.0	1.7	7.0	60.4*	-0.1
Cc1cc(C(=O)N/N=C/c2c(C)[nH]n(-c3ccccc3)c2=O)n[nH]1	0.0	3.6	-3.5	84.3*	0.6
Cc1[nH]n(-c2ccccc2)c(=O)c1/C=N/NC(=O)c1ccc(O)cc1O	-0.2	-0.2	-1.4	71.4*	-5.7
CC(C)CCNC(=O)c1ccc(Cl)c(NC(=O)Cc2ccccc2)c1	x	-3.1	-3.7	x	0.4
Cc1cc[n+](C(C)C(=O)c2ccc(Cl)cc2)cc1 (stereo unspecified)	0.1	-5.8	35.1	56.2*	-1.2
O=c1c(O)c(-c2cc(O)c(O)c(O)c2)oc2cc(O)cc(O)c12	0.3	265.0*	x	44.6	0.2
C[C@@H]1CCCCO[C@H](CN(C)C(=O)Nc2ccc3c(c2)OCO3)[C@@H](C)CN([C@H](C)CO)C(=O)c2cc(NS(=O)(=O)c3cccs3)ccc2O1	x	x	x	-0.4	x
CCN(CC)CCCCNc1ncc2cc(-c3cc(OC)cc(OC)c3)c(NC(=O)NC(C)(C)C)nc2n1	1.1	276.9*	8.6	-10.7	0.0
Cc1ccc(C)c(S(=O)(=O)NCC(c2ccco2)N2CCc3ccccc3C2)c1 (stereo unspecified)	0.0	41.9	26.2	-0.1	-0.3
SMILES	aDG glyco up	SUMO Mot1 rescue	AI-2 QS mod	ARNT-TACC3 inh	A1 inh
Cc1ccc(-n2[nH]c(C)c(/C=N/NC(=O)c3ccc(O)cc3O)c2=O)cc1	-0.3	-8.1	10.9	62.1*	-7.0
N#Cc1ccc(N2C(=O)[C@@H]3C(C(=O)c4cnccn4)=NN[C@@H]3C2=O)cc1	-0.1	-7.7	32.1	x	0.3
COc1ccc(NC(=O)CSc2nn3c(=O)c(C)nnc3s2)cc1	-0.1	12.7	21.9	61.0*	-0.2
O=C1C(Cl)=C(N2CCN(Cc3ccccc3)CC2)C(=O)N1c1ccccc1	0.0	x	13.1	3.2	-0.3
COc1ccc(S(=O)(=O)NCc2ccc(C(=O)NCCN(C)Cc3ccccc3)cc2)cc1	0.4	x	x	x	x
Cc1nn(Cc2c(Cl)cccc2Cl)c(C)c1NC(=O)c1cn(-c2ccccc2)nc1-c1ccccc1	-0.7	3.0	25.1	-4.7	12.8*
C[C@@H]1CN([C@@H](C)CO)C(=O)Cc2cc(NS(=O)(=O)c3ccccc3)ccc2O[C@H]1CN(C)Cc1ccc(-c2ccccc2)cc1	x	x	x	1.7	x
COC(=O)[C@@]12C[C@@H](CC(=O)N3CCN(C(=O)C4CC4)CC3)C(=O)N(Cc3ccco3)C1=CCC(C)(C)C2	0.0	x	x	x	x
Cc1ccc2nc(Cl)c(/C=N/Nc3nc(C)cc(C)n3)c(=O)n2c1	0.2	x	76.4	46.4*	0.2
COc1ccc(-c2cc(=O)[nH][nH]2)cc1OC	0.0	-15.4	28.1	49.7*	0.2
CC1CCc2c(C(=O)OCC(=O)Nc3cccc(S(=O)(=O)N4CCCCCC4)c3)csc2C1 (stereo unspecified)	0.2	-1.7	5.6	-6.9	-0.1
O=C1CSC(c2ccc(F)cc2)N1c1ccccc1F (stereo unspecified)	-0.2	-16.2	8.0	-4.2	0.8
COCC(=O)Nc1ccc(S(=O)(=O)NCC2CCCO2)cc1 (stereo unspecified)	-0.1	-18.6	3.3	16.7	-0.2
CCOc1ccccc1OCCCC(=O)NCCc1ccc(S(N)(=O)=O)cc1	-0.1	-8.6	8.1	-2.4	0.7
O=C(CSc1ccccn1)Nc1nonc1[N+](=O)[O-]	4.2	x	-88.5*	7.1	x
Cc1ccc(NC2=C(N3CCCCC3)C(=O)c3ccccc3C2=O)cc1	0.7	12.7	29.5	20.0	0.0
Cc1ccc(S(=O)(=O)Nc2ccc3c(c2)CC(=O)N([C@H](C)CO)C[C@H](C)[C@H](CN(C)S(=O)(=O)c2ccc(Cl)cc2)O3)cc1	x	x	x	6.2	x
C[C@H](CO)N1C[C@H](C)[C@H](CN(C)C)Oc2ccc(NC(=O)Nc3ccc(F)cc3)cc2C1=O	x	x	x	45.6*	x
COc1ccc(/C=N/Nc2nnc(C)n2N)cc1OC(C)=O	0.6	-3.2	10.4	0.6	0.5
Cc1cc[n+](C(C)C(=O)c2ccc(-c3ccccc3)cc2)cc1 (stereo unspecified)	-0.3	36.6	26.0	-0.9	-0.1
CCC(=O)Oc1ccc(C(=O)Nc2cccc(C(=O)NCC(C)C)c2)cc1	0.1	+	-0.4	x	2.2
COc1cccc(OCC(=O)O/N=C(\N)c2ccncc2)c1	0.1	-0.2	-76.1*	-6.6	0.4
Cc1[nH]n(-c2ccc(Cl)cc2)c(=O)c1/C=N/c1nnc(-c2ccccc2)s1	-0.2	2.6	2.1	+	-7.7
CCCCN(C(=O)COC(=O)COc1c(C)cc(C)cc1C)c1c(N)n(CCC)c(=O)[nH]c1=O	-0.1	286.5*	17.2	-4.4	-0.2
COc1ccccc1CNC(=O)CCS(=O)(=O)c1ccc2c(c1)CCN2C(C)=O	5.3*	7.9	10.5	-1.2	0.2

Source: PubChem (several laboratories)
